WRN inhibitor = qHTS for Inhibitors of WRN Helicase; Bifunctional 3'-5' exonuclease/ATP-dependent helicase WRN (Homo sapiens), Q14191; WRN helicase unwinding, fluorescent forked duplex, kinetic; Potency, µM (highest dose often 114 µM), most hits filed as inhibitors; 360,000 compounds, 0.46% hits; note: nearly all actives have a fitted effect of over 55% in size
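Enzyme (20 nM final) and test compound sit together 15 min at room temperature before substrate addition. Substrate is a single-forked duplex oligonucleotide (100 nM) labelled with fluorophore and quencher, with 2 mM ATP; helicase unwinding raises red fluorescence, read kinetically.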
Pol beta inh = qHTS Assay for Inhibitors of DNA Polymerase Beta; P06746; Pol beta primer extension/strand displacement, fluorescence kinetic; Potency, µM (doses to about 114 µM), usual class: inhibitors; 340,000 compounds, 1.3% hits
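Pol beta (10 nM) and compounds were preincubated 15 min at room temperature, then 50 nM substrate (final) started primer extension/strand displacement. Reads were taken at 0 and 10 min; concentration-response data were fitted to a four-parameter Hill equation.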
Pol kappa inh-1 = qHTS for Inhibitors of Polymerase Kappa | purified Pol kappa, fluorescent DNA synthesis assay, 10 min | Potency, µM (series often up to 107 µM), usual class: inhibitors | 400,000 compounds, 0.53% hits
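Activity was followed as the change in fluorescence between reads at 0 and 10 min after starting the reaction with 50 nM substrate. Beforehand, 10 nM polymerase had been preincubated with compound for 15 min at room temperature.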
Pol eta inh-1 = qHTS for Inhibitors of Polymerase Eta; recombinant Pol eta, fluorescent DNA replication assay; DNA polymerase eta (Homo sapiens), Q9Y253; Potency, µM (highest dose often 114 µM), hits mostly inhibitors; 390,000 compounds, 1.2% hits
Target sequence (Q9Y253 whole entry, looked up): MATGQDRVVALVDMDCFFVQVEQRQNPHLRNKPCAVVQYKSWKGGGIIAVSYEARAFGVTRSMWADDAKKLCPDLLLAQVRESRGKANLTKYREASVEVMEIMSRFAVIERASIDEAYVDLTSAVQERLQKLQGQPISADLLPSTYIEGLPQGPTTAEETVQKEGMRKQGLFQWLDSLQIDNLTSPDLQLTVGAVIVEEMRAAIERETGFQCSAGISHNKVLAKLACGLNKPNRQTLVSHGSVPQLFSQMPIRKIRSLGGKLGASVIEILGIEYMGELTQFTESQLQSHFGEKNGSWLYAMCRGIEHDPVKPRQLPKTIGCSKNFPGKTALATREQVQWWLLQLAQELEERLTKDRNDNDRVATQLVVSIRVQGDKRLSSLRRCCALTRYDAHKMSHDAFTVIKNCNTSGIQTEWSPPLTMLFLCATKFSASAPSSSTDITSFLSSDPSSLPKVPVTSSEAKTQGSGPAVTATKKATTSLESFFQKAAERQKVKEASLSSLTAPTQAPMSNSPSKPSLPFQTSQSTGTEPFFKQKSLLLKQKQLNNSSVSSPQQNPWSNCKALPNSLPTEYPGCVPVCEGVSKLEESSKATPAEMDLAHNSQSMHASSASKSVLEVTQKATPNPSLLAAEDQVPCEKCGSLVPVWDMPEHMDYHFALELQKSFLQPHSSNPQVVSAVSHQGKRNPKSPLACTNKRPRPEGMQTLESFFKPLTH
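Pol eta (10 nM) was preincubated with compounds for 15 min at room temperature, after which fluorescent replication substrate (50 nM final) was added to start the reaction. Fluorescence was read kinetically at 0 and 10 min.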
Pol iota inh = qHTS for Inhibitors of Polymerase Iota; DNA polymerase iota (Homo sapiens), Q9UNA4; Pol iota fluorescent replication assay, 10 min; Potency, µM (highest dose often 115 µM), usual class: inhibitors; 390,000 compounds, 1% hits
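Fluorescent replication assay read twice, at 0 min and 10 min after adding 50 nM (final) substrate. Enzyme (10 nM) and compounds were first incubated 15 min at room temperature; enzyme-free buffer wells were negative controls.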
FEN1 inh = qHTS Assay for the Inhibitors of Human Flap endonuclease 1 (FEN1) | Potency, µM (series often up to 114 µM), most hits filed as inhibitors | Recombinant FEN1 flap cleavage, fluorescence, 15 min | P39748 | 390,000 compounds, 0.35% hits; note: nearly all actives have a fitted effect of over 65% in size
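In this screen, 50 nM flap DNA substrate was added to 10 nM FEN1 pretreated with compound for 15 min at room temperature; cleavage was followed with reads at 0 and 15 min, and Hill fitting gave concentration–response parameters.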
Pol kappa inh-2 = qHTS for Inhibitors of Polymerase Kappa: Confirmatory Assay for Cherry-picked Compounds; shares compounds with Pol eta inh-1; 920 compounds, 76% hits; Potency, µM, hits mostly inhibitors; purified Pol-kappa, fluorescent strand-displacement substrate
Pol eta inh-2 = qHTS for Inhibitors of Polymerase Eta: Confirmatory Assay for Cherry-picked Compounds | shares compounds with Pol eta inh-1 | Pol eta primer extension, TAMRA/BHQ fluorescence, 10 min | Potency, µM, usual class: inhibitors | 2,600 compounds, 64% hits
A number is an active result; 0 = inactive; ? = inconclusive; - = not tested or not shown; ! = repeats disagree; [ ] = another dose, or the depositor's remark. Shown are actives, neighbours in structure and some others; about 2.4% of the full set was active somewhere. Calls come from the whole dose curve; as a rule, active = well fitted curve in the direction sought with a large enough effect; inconclusive = small, poorly fitted or top-dose-only effect, or another doubt; inactive = no such curve, though single readings can be large; an effect the other way counts as inactive or inconclusive.

SMILES	WRN inhibitor	Pol beta inh	Pol kappa inh-1	Pol eta inh-1	Pol iota inh	FEN1 inh	Pol kappa inh-2	Pol eta inh-2
O=C(Cn1c(=O)n(Cc2ccc(C(=O)NCc3ccc4c(c3)OCO4)cc2)c(=O)c2ccccc21)Nc1ccc(F)cc1F	-	10µM	0	79.4µM	?	0	?	-
Cc1cccc(-c2nc3scc(CCNS(=O)(=O)c4ccc5c(c4)OCCO5)n3n2)c1	-	0	0	0	0	0	-	-
COc1ccc(CNc2ccc3cn[nH]c3c2)c(OC)c1OC	0	0	0	0	0	0	-	-
Cc1cccc(Oc2ccc3c(c2)Oc2ccccc2NC3=O)c1	-	12.6µM	?	50.1µM	70.8µM	0	-	?
O=C(O)CCC(=O)Nc1ccc2c(c1)Cc1cc(NC(=O)CCC(=O)O)ccc1-2	0[11.6 µM]	45µM	0	25µM	0	0	-	?
O=C1CN(S(=O)(=O)c2cc(Br)ccc2Br)CCN1	0	-	0	0	0	0	-	-
COc1cccc(OCCOc2ccc(/C=C3/SC(=S)NC3=O)cc2)c1	?	10µM	0	28µM	?	0	?	85
CC(C)(C)OC(=O)N1CCN(/[N+]([O-])=N/Oc2ccc([N+](=O)[O-])cc2[N+](=O)[O-])CC1	-	-	0	-	0	?	-	-
Cc1cc(N2CCN(C)CC2)nc2ccc(NC(=O)Nc3ccc(Cl)cc3)cc12	-	0	0	0	0	0	-	-
CCc1ccccc1NC(=O)CN1C(=O)c2cccnc2Oc2ccc(Cl)cc21	-	0	0	0	0	0	-	-
O=C(c1cc(-c2ccco2)on1)N1CCCc2ccccc21	0	35µM	79µM	79µM	?	0	-	?
Cc1cc(C)c(S(=O)(=O)/N=C2\C=C(NS(=O)(=O)c3ccccc3)C(=O)c3ccccc32)c(C)c1	0	0	0	0	?	0	-	-
CCSc1nc(N)c(NC(=O)c2ccc(Br)o2)c(=O)[nH]1	0	0	0	0	0	0	-	-
O=C1C=C(c2ccc(C(=O)O)cc2)C[C@@H](c2ccc3c(c2)OCO3)C1	0[11.6 µM]	-	0	?	?	0	-	?
Cn1c(=O)n(C)c2cc(N3CCOCC3)c(NS(=O)(=O)c3ccc(Br)cc3)cc21	-	0	0	0	0	0	-	-
C/C(N)=C(/C#N)C(=O)CN1C(=O)NC(Cc2c[nH]c3ccccc23)C1=O (stereo unspecified)	0	28µM	?	32µM	?	0	-	?
CC(=O)Nc1ccc(NC(=O)c2ccco2)cc1	0	0	0	0	0	0	-	-
Cc1ccc(C(=O)N/C(=C/c2ccco2)C(=O)Nc2cccc(C(=O)O)c2)cc1	0	0	?	22µM	?	0	-	?
NNc1cc([N+](=O)[O-])cc2c1C(=O)N(Cc1ccccc1)S2=O (stereo unspecified)	0	?	79µM	45µM	35µM	0	?	?
CC(C)Cn1c(N)c(C(=O)COC(=O)C2Cc3ccccc3CN2S(C)(=O)=O)c(=O)n(C)c1=O (stereo unspecified)	?	-	?	22.4µM	44.7µM	0	?	?
Cc1ccc(S(=O)(=O)Nc2nc(CN3CCOCC3)nc3sc(C(=O)O)c(C)c23)cc1	0[11.6 µM]	-	-	12.6µM	-	-	-	30.1
CCCCC1(C)OC(=O)C(=Cc2ccc(-c3ccc(Cl)c(C(=O)O)c3)o2)C(=O)O1 (stereo unspecified)	?	15.8µM	?	20µM	?	0	-	26.9
CCOc1ccc(CCNC(=O)c2ccc3c(c2)N(Cc2ccccc2)C(=O)c2ccccc2S3=O)cc1OCC (stereo unspecified)	-	?	0	0	0	0	-	-
O=C(O)c1ccccc1Nc1ccccc1C(=O)O	0	0	0	0	0	0	-	-
CCN(c1ccccc1)c1nnc(NC(=O)Nc2ccc(Br)cc2F)s1	-	0	0	0	0	0	-	-
SMILES	WRN inhibitor	Pol beta inh	Pol kappa inh-1	Pol eta inh-1	Pol iota inh	FEN1 inh	Pol kappa inh-2	Pol eta inh-2
O=C(Cc1ccc(-c2ccccc2)cc1)NO	-	-	0	-	0	0	-	-
COc1cc(OC)cc(C(=O)NCC(=O)OCC(=O)NCc2ccco2)c1	?	-	?	?	79µM	0	-	-
O=C(O)C/C(=C\c1ccc(N2CCOCC2)c([N+](=O)[O-])c1)c1nc2ccccc2s1	?	?	?	32µM	0	0	?	-
CCCn1ccc2c(OCC(=O)Nc3ccc(C(F)(F)F)cc3)cccc2c1=O	-	0	0	0	0	0	-	-
COc1ccc(NC(=O)CSc2nc3nc(C)c(Cc4ccccc4Cl)c(C)n3n2)cc1OC	-	0	0	0	0	0	-	-
CO[C@H]1/C=C/O[C@@]2(C)Oc3c(C)c(O)c4c(O)c(c(/C=N\N5CCN(C6CCCC6)CC5)c(O)c4c3C2=O)NC(=O)/C(C)=C\C=C\[C@H](C)[C@H](O)[C@@H](C)[C@@H](O)[C@@H](C)[C@H](OC(C)=O)[C@@H]1C	-	-	0[19.4 µM]	-	-	-	-	-
COc1ccc(N2CC(C(=O)Nc3nnc(SCC(=O)NCc4ccco4)s3)CC2=O)cc1 (stereo unspecified)	?	?	0	22.4µM	?	0	42.3	?
O=C(COC(=O)/C=C/c1ccco1)Nc1ccc(F)cc1Cl	0[11.6 µM]	22.4µM	?	?	?	0	-	?
Cc1cccc(C)c1NC(=O)Cn1cc(S(=O)(=O)Cc2ccc(F)cc2)c2ccccc21	-	28.2µM	?	?	?	0	?	?
CCOc1ccc(NS(=O)(=O)c2ccc3[nH]cc(C(=O)NCc4ccco4)c(=O)c3c2)cc1	-	22µM	0	79µM	?	0	?	-
Cc1cccc(-c2[nH]c(C(C)(C)C)nc2-c2ccc3nccnc3c2)n1	-	-	0	-	-	-	-	-
Cn1cc(S(=O)(=O)N2CCCC2)cc1C(=O)O	0	-	0	22.4µM	?	0	?	-
Cc1cc(NS(=O)(=O)c2ccc(NC(=O)COc3ccccc3[N+](=O)[O-])cc2)no1	?	18µM	?	20µM	35µM	0	-	67
COc1ccc(NS(=O)(=O)c2ccc3c(c2)CCCN3C(C)=O)cc1	0	0	0	0	0	0	-	-

Assay outcomes from PubChem.
